Where “and” joins values, the source holds several entries; their conditions need not be identical. Equal entries are not always repeated. Out of some 5,500 compounds screened, about 2,000 (36%) were called active. Roughly 18% stayed inconclusive and do not appear here. Cut-off read from the data, not from the text of the source: active = normalized growth mostly below about 0.91 (no sharp cut-off); inconclusive = no clear call, values can overlap the other calls; inactive = mostly above about 0.92. Some of the results follow.
Experiment: chemical genetic growth profiling, strain panel (AID 1159580);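 note: tested at 20 µM; growth read once vehicle control cultures reached saturation at 30 °C; 1 = growth at the plate median or of vehicle wells; lower values mean less growth of the strain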
Conditions: S. cerevisiae deletion strains, growth OD

Measured: normalized growth

C[C@]12CCC3c4ccc(O)cc4CCC3C1CC[C@@H]2O (some centres undefined)
inactive: locus YAL013W, strain DEP1, stronger effect = lower value 1.01 | locus YAL021C, strain ccr4, stronger effect = lower value 0.983 | locus YAL026C, strain drs2, stronger effect = lower value 0.943 | locus YAL030W, strain snc1, stronger effect = lower value 1.01 | locus YBL061C, strain skt5, stronger effect = lower value 0.961 | locus YBR009C, strain hhf1, stronger effect = lower value 0.91 | locus YBR023C, strain chs3, stronger effect = lower value 0.992 | locus YBR171W, strain sec66, stronger effect = lower value 1.01 | locus YBR229C, strain ROT2, stronger effect = lower value 1.01 | locus YBR231C, strain swc5, stronger effect = lower value 0.946 | locus YBR279W, strain paf1, stronger effect = lower value 0.993 | locus YCL011C, strain gbp2, stronger effect = lower value 0.988 | locus YCL016C, strain dcc1, stronger effect = lower value 0.975 | locus YCL029C, strain bik1, stronger effect = lower value 0.996 | locus YCL061C, strain MRC1, stronger effect = lower value 0.988 | locus YCL069W, strain vba3, stronger effect = lower value 1.01 | locus YCR088W, strain abp1, stronger effect = lower value 1.03 | locus YDL005C, strain med2, stronger effect = lower value 1.02 | locus YDL035C, strain GPR1, stronger effect = lower value 0.912 | locus YDL040C, strain nat1, stronger effect = lower value 1.02 | locus YDL074C, strain BRE1, stronger effect = lower value 0.882 | locus YDL101C, strain DUN1, stronger effect = lower value 1 | locus YDL185W, strain tfp1, stronger effect = lower value 0.979 | locus YDL192W, strain arf1, stronger effect = lower value 0.958 | locus YDR001C, strain nth1, stronger effect = lower value 1.03 | locus YDR069C, strain doa4, stronger effect = lower value 1 | locus YDR101C, strain arx1, stronger effect = lower value 0.958 | locus YDR150W, strain NUM1, stronger effect = lower value 1.03 | locus YDR159W, strain sac3, stronger effect = lower value 0.954 | locus YDR162C, strain NBP2, stronger effect = lower value 0.987 | locus YDR297W, strain sur2, stronger effect = lower value 0.992 | locus YDR318W, strain mcm21, stronger effect = lower value 0.996 | locus YDR334W, strain swr1, stronger effect = lower value 1.02 | locus YDR335W, strain msn5, stronger effect = lower value 0.985 | locus YDR388W, stronger effect = lower value 0.997 | locus YDR502C, strain sam2, stronger effect = lower value 0.973 | locus YEL003W, strain gim4, stronger effect = lower value 0.921 | locus YEL037C, strain rad23, stronger effect = lower value 1.02 | locus YEL061C, strain CIN8 (second series), stronger effect = lower value 1.01 | locus YEL061C, strain CIN8, stronger effect = lower value 1.02 | locus YER015W, strain faa2, stronger effect = lower value 0.981 | locus YER016W, strain bim1, stronger effect = lower value 0.969 | locus YER110C, stronger effect = lower value 0.989 | locus YER111C, strain swi4, stronger effect = lower value 1.03 | locus YER155C, strain BEM2 (second series), stronger effect = lower value 1.04 | locus YER155C, strain BEM2, stronger effect = lower value 1.03 | locus YER167W, strain BCK2, stronger effect = lower value 1 | locus YFR010W, strain ubp6, stronger effect = lower value 1 | locus YGL078C, strain dbp3, stronger effect = lower value 0.934 | locus YGL086W, strain mad1, stronger effect = lower value 0.953 | locus YGL167C, strain pmr1, stronger effect = lower value 1.01 | locus YGL173C, strain kem1, stronger effect = lower value 0.968 | locus YGL227W, strain vid30, stronger effect = lower value 1.03 | locus YGL240W, strain doc1, stronger effect = lower value 0.96 | locus YGL248W, strain PDE1, stronger effect = lower value 0.981 | locus YGR078C, strain PAC10, stronger effect = lower value 0.967 | locus YGR135W, strain pre9, stronger effect = lower value 0.949 | locus YHR013C, strain ard1, stronger effect = lower value 0.996 | locus YHR027C, strain rpn1, stronger effect = lower value 1.01 | locus YHR030C, strain SLT2, stronger effect = lower value 1.03 and 0.961 | locus YHR079C, strain IRE1 (second series), stronger effect = lower value 1.01 | locus YHR079C, strain IRE1, stronger effect = lower value 0.954 | locus YHR094C, strain hxt1, stronger effect = lower value 1.01 | locus YHR129C, strain ARP1, stronger effect = lower value 1 | locus YHR142W, strain chs7, stronger effect = lower value 0.891 | locus YHR200W, strain rpn10, stronger effect = lower value 1 | locus YIL066C, strain RNR3, stronger effect = lower value 0.955 | locus YIL073C, strain SPO22, stronger effect = lower value 0.936 | locus YIL125W, strain kgd1, stronger effect = lower value 1 | locus YIR030C, strain dcg1, stronger effect = lower value 1 | locus YJL092W, strain hpr5, stronger effect = lower value 1.03 | locus YJL095W, strain BCK1 (second series), stronger effect = lower value 0.997 | locus YJL095W, strain BCK1, stronger effect = lower value 0.978 and 0.961 | locus YJL115W, strain asf1, stronger effect = lower value 1.02 | locus YJL129C, strain trk1, stronger effect = lower value 0.889 | locus YJL134W, strain LCB3, stronger effect = lower value 1.02 | locus YJL154C, strain vps35, stronger effect = lower value 1.02 | locus YJL166W, strain qcr8, stronger effect = lower value 0.971 | locus YJL168C, strain set2, stronger effect = lower value 0.997 | locus YJL187C, strain SWE1 (second series), stronger effect = lower value 0.966 | locus YJL187C, strain SWE1, stronger effect = lower value 1.01 | locus YJR043C, strain POL32, stronger effect = lower value 0.938
active: locus YBR021W, strain FUR4, stronger effect = lower value 0.783 | locus YDR137W, strain rgp1, stronger effect = lower value 0.83 | locus YDR195W, strain ref2 1.27 [resistant] | locus YDR392W, strain spt3, stronger effect = lower value 0.639 | locus YGL253W, strain hxk2, stronger effect = lower value 0.895 | locus YGR252W, strain gcn5, stronger effect = lower value 0.735 | locus YJL164C, strain tpk1, stronger effect = lower value 0.916

— PubChem BioAssay AID1159580 (chemical genetic matrix, 2015)
